Results published in PubChem BioAssay (NCI).
About 83,000 compounds went through this panel and 20% of them were active in at least one assay; those are over-represented in the sample as a whole.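 In brief: 96-well plates, 48 h treatment, single concentration, percent growth endpoint.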 The source made the active and inactive calls. How the source made its calls: active means growth percent below 10; inactive means the rest.

Key:
Assay in all cases: NCI-60 one-dose screen, 48 h (100 = growth as untreated, 0 = no growth, -100 = all killed)
[1] = system: SR leukemia; details: 10 µM unless noted
[2] = system: OVCAR-5 ovarian; details: 10 µM unless noted
[3] = system: OVCAR-4 ovarian; details: 10 µM unless noted
[4] = system: SK-OV-3 ovarian; details: 10 µM unless noted
[5] = system: IGROV1 ovarian; details: 10 µM unless noted
[6] = system: OVCAR-3 ovarian; details: 10 µM unless noted
[7] = system: HS 578T breast; details: 10 µM
[8] = system: NCI/ADR-RES ovarian; details: 10 µM unless noted
[9] = system: OVCAR-8 ovarian; details: 10 µM unless noted
[10] = system: RPMI-8226 leukemia; details: 10 µM unless noted

Measured: growth

O=C1Cc2c([nH]c3ccc([N+](=O)[O-])cc23)-c2ccccc2N1
inactive: [2] 12.3% | [3] 16.7% | [4] 28.2% | [7] 25.6% | [8] 14.5%
active: [1] -8.53% | [5] -41.8% | [6] -14.4%

CN1CCN(Cc2ccc(NC(=O)c3cccc(C#Cc4cnc(N)c5ncccc45)c3F)cc2C(F)(F)F)CC1
inactive: [3] 49.6% | [4] 22.3% | [5] 24.5% | [6] 73.2% | [7] 18% | [8] 61.3%
active: [1] -3.15% | [9] -49.3% | [2] -5.62%

O=NN(CC(=O)NNc1ccccc1)CC(=O)NNc1ccccc1
inactive: [1] 74.3% | [9] 67.7% | [2] 74.5% | [3] 70.8% | [4] 101% | [6] 86.9% | [7] 94.2% | [8] 40.7%

Cc1cc(C)c2c(n1)sc1c(Nc3ccc(O)cc3)ncnc12
inactive: [1] 13.4% | [9] 10.8% | [2] 55.4% | [3] 90.6% | [4] 30.5% | [5] 68.2% | [6] 55.3% | [7] 82.5% | [8] 19.1%

C=CC[C@]1(O)CC[C@H]2[C@@H]3CCc4cc(O)ccc4[C@H]3CC[C@@]21C
inactive: [1] 38.4% | [9] 94.9% | [2] 98.5% | [3] 94.3% | [4] 107% | [5] 109% | [6] 102% | [8] 87.5%

COc1ccc(CCN2COc3c([C@@H](C)CCC=C(C)C)ccc(C)c3C2)cc1OC
inactive: [10] 28.5% | [9] 72.1% | [2] 83% | [3] 39.7% | [4] 82.6% | [5] 68.3% | [6] 30.2% | [7] 76.9% | [8] 44.6%

NC(N)=N/N=C\c1ccc(OCc2ccccc2)cc1
inactive: [1] 75.4% | [9] 89.1% | [2] 82.8% | [3] 56.8% | [4] 77.1% | [5] 77.7% | [6] 74.4% | [8] 80%

COCCn1c(Nc2ccc(C(=O)NO)cc2)nc2ccccc21
active: [8] -9.22%
inactive: [10] 44% | [9] 37.3% | [2] 47.4% | [3] 72.2% | [4] 49.2% | [5] 57.5% | [6] 83.5% | [7] 80.7%

O=C(CCCCCCc1nc2ccc(Br)cc2[nH]1)NO
inactive: [3] 24% | [7] 32.6%
active: [10] -4.38% | [9] 4.11% | [2] 8.25% | [4] -41.8% | [5] -9.43% | [6] -2.31% | [8] -31.3%

O=C(NO)c1ccc(NCc2csc3ccccc23)cc1
active: [8] 6.83%
inactive: [10] 35.7% | [9] 42% | [2] 73.4% | [3] 67.8% | [4] 81.8% | [5] 55.6% | [6] 66.8% | [7] 70.5%

O=C(CS)OCC(COC(=O)CS)(COC(=O)CS)COC(=O)CS
inactive: [1] 38.6% | [9] 82.2% | [2] 104% | [3] 83.6% | [4] 103% | [5] 94.4% | [6] 109% | [8] 74.3%

COc1ccccc1/C=N\NC(=S)Nc1ccc(F)cc1
inactive: [1] 28.6% | [9] 78.7% | [2] 94.1% | [4] 89.2% | [5] 72.1% | [6] 69.7% | [7] 70.3% | [8] 38.4%

COc1ccc(Nc2ncnc3c2sc2nc(C)cc(C)c23)cc1
inactive: [10] 101% | [9] 95% | [2] 93.1% | [3] 95.2% | [4] 118% | [5] 99.4% | [6] 113% | [7] 93% | [8] 108%

Cn1c(=O)c2c3c(oc2c2ccccc21)C(=O)c1ccccc1C3=O
active: [3] 4.38%
inactive: [10] 51.1% | [9] 85.3% | [2] 120% | [4] 93.6% | [5] 68.7% | [6] 21.6% | [7] 93.2% | [8] 76.9%

COc1ccc(OC)c(Nc2nc(-c3c(C)nc4sccn34)cs2)c1
inactive: [10] 41.9% | [9] 74.5% | [2] 97.9% | [3] 78% | [4] 103% | [5] 90.8% | [6] 94.7% | [7] 73.1% | [8] 77.8%

O=C1C=CC(=O)N1CO
inactive: [10] 112% | [9] 110% | [2] 101% | [3] 130% | [4] 116% | [5] 109% | [6] 113% | [7] 108% | [8] 129%

O=C(/C=C/c1ccccc1)n1c(-c2ccccc2)nc2ccccc21
inactive: [10] 105% | [9] 98.9% | [2] 95.7% | [3] 101% | [4] 110% | [5] 105% | [6] 111% | [7] 104% | [8] 104%

COc1ccc(/C=C/C(=O)c2ccc(NC(=O)CSc3nnc(-c4ccc(OC)cc4)n3-c3ccccc3)cc2)cc1
inactive: [10] 77.5% | [9] 92.2% | [2] 108% | [3] 100% | [4] 100% | [5] 111% | [6] 103% | [7] 91.2% | [8] 102%

O=C1C=CC(=O)N1c1cccc(N2C(=O)C=CC2=O)c1
inactive: [10] 91.7% | [9] 106% | [2] 102% | [3] 98.1% | [4] 111% | [5] 111% | [6] 66.4% | [7] 114% | [8] 110%

C=CCn1c(SCC(=O)Nc2ccc(/C(C)=N\O)cc2)nnc1-c1cc(-c2ccc(Cl)cc2)nc2ccccc12
active: [10] 9% | [5] -13.8% | [8] 2.18%
inactive: [9] 24% | [2] 56.7% | [3] 35% | [4] 52.6% | [6] 31.1% | [7] 67.1%

CN1CCN(c2ccc(N3Cc4ccccc4OC4=C3C(=O)c3c(O)ccc(O)c3C4=O)cn2)CC1
inactive: [4] 26% | [7] 23.5%
active: [10] -7.62% | [9] 2.15% | [2] -32.5% | [3] -97.2% | [5] -59.3% | [6] -99.6% | [8] 5.09%

O=C(CSc1ccc(Cl)cc1)Nc1ccc(-c2nc3ccccc3s2)c(Cl)c1
active: [6] -10.9%
inactive: [10] 38.5% | [9] 50.8% | [2] 99.1% | [3] 57.6% | [4] 94.7% | [5] 69.4% | [7] 79.1% | [8] 62%

CCCCC(CCc1ccccn1)C(=O)c1ccccc1 (centres undefined)
inactive: [10] 106% | [9] 112% | [2] 109% | [3] 110% | [4] 110% | [5] 101% | [6] 116% | [7] 112% | [8] 104%

Clc1ncnc2scc(C3COc4ccccc4O3)c12 (centres undefined)
inactive: [10] 95.7% | [9] 92.8% | [2] 94.4% | [3] 92.8% | [4] 115% | [5] 121% | [6] 106% | [7] 92.3% | [8] 109%

Clc1ccccc1Nc1nnc(-c2ccncc2)s1
inactive: [10] 89.2% | [9] 100% | [2] 107% | [3] 94.5% | [4] 105% | [5] 101% | [6] 110% | [7] 94.9% | [8] 102%

COc1ccc(/C=C/C(=O)c2ccc(NC(=O)CSc3nnc(-c4ccc(Cl)cc4)n3-c3ccccc3)cc2)cc1
inactive: [10] 60.4% | [9] 84.6% | [2] 123% | [3] 99.5% | [4] 104% | [5] 103% | [6] 102% | [7] 97.1% | [8] 93.9%

COc1ccc(C(=O)C(CN(C)C)c2ccccc2)cc1 (centres undefined)
active: [10] 9.15% | [5] 1.31% | [6] 0.0357% | [7] -13.8% | [8] 9.35%
inactive: [9] 17% | [2] 44.3% | [3] 33.4% | [4] 110%

O=C(Nc1cccc(Cl)c1)Nc1cc(C(F)(F)F)ccc1Cl
active: [10] -14% | [4] 9.3% | [8] 2.25%
inactive: [9] 15.2% | [2] 44.2% | [3] 11.6% | [5] 14.3% | [6] 18.9% | [7] 55.9%

Cc1cc(C)c([O-])c(CN(C)CCN(C)Cc2cc(C)cc(C)c2[O-])c1.O=C([O-])c1cccc(C(=O)[O-])n1.[Ti+4]
active: [10] -25.9% | [5] 6.22% | [6] 9.53% | [7] 0.477% | [8] 7.88%
inactive: [9] 20.9% | [2] 22.1% | [3] 22% | [4] 34.3%

CCCCCc1c(C)[nH]c(/C=C2\N=C(c3ccc[nH]3)C=C2CC)c1C
active: [10] -63.7% | [9] -65.2% | [2] -95.5% | [3] -89.8% | [4] -95.5% | [5] -63.3% | [6] -97.5% | [7] -27.5% | [8] -78.8%
